Drawing on PubChem BioAssay AID652054 (National Center for Advancing Translational Sciences (NCATS), 2013), this text covers max response, negative = inhibition for 86 molecules.

Out of some 360,000 compounds screened, about 9,100 (2.5%) were called active. Roughly 4% stayed inconclusive and do not appear here. The list comes from a sample in which actives are over-represented; it also holds similar structures and randomly drawn compounds. Values without a mark were called inactive. Cut-off read from the data, not from the text of the source: active = max response below about -50%; inconclusive = no clear call, values can overlap the other calls; inactive = above that.
% is set by controls: 0 for no effect and ±100 for the full control effect.

The target of the assay is D(3) dopamine receptor (Homo sapiens) (UniProt P35462). Description: qHTS of D3 Dopamine Receptor Antagonist: qHTS. To be noted: D3R cells, DiscoveRx beta-arrestin luminescence, antagonist mode; stronger effect = lower value. The essentials: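 Cells plated overnight at 1500 cells/well, then exposed to library compounds with dopamine controls for 90 minutes at 37 degrees C. DiscoveRx reagent added for 30–60 minutes at room temperature; luminescence read, quantitative HTS format.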
D(3) dopamine receptor (Homo sapiens), sequence (P35462 whole entry, looked up): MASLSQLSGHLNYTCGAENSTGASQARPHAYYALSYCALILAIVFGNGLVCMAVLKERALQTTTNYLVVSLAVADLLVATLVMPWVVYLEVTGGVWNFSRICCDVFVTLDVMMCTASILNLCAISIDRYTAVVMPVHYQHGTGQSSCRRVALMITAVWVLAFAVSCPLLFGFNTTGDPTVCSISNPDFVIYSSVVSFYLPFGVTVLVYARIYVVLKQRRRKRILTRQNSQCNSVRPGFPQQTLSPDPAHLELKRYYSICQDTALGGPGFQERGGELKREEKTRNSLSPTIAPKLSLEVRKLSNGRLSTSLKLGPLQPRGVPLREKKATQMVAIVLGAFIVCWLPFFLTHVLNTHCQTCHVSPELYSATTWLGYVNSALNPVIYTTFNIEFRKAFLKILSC
(In general: qHTS replaces the single test concentration by a dilution series.)
For `O=C(c1ccc(N2CCCC2=O)cc1)N1CCN(c2ccc(C(F)(F)F)cc2[N+](=O)[O-])CC1`, the max response, negative = inhibition was 29.2%.
As for `CC(C)NS(=O)(=O)c1ccc(NC(=O)c2cccnc2)cc1`, the max response, negative = inhibition is 0%.
For the molecule `CCC(CC)C(=O)N1CC(=O)Nc2ccc(Br)cc2C1c1ccccc1` (stereo unspecified), the max response, negative = inhibition is 4.84%.
As for `CCc1nc2c(OCc3cccc(OC)c3)cccn2c1N(C)C(=O)C(C)C`, the max response, negative = inhibition was 10.3%.
The figure for `Clc1ccc(CN2CCCCCC2)cc1Cl` is -62.3% (active).
In the case of `CCC(C(=O)NC(C)(C)C)n1c(-c2ccccc2)nc2ccccc21` (stereo unspecified) it was 0.73%.
The figure for `COc1ccc(NC(=O)CCN2CCCC2)c(OC)c1` is -50.5% (active).
For `CC1(C(=O)Nc2cccc3c2CCCC3)CCN1C(=O)C1(c2ccccc2)CC1` (stereo unspecified), the max response, negative = inhibition is 11.6%.
The figure for `O=C(Nc1ccccc1)O/N=C1/CCCc2occc21` is -1.95%; for `COc1ccc(C[C@H]2CN3C(=NC[C@H]3C)N2CCNC(=O)CCC2CCCCC2)cc1` it is -71.7% (active).
The figure for `CC(=O)N/C(=C\c1ccc(F)cc1)C(=O)NC(Cc1ccccc1)C(=O)O` (stereo unspecified) is 3.22%; for `O=C(NCc1ccccc1)C(c1ccc(F)cc1)N1CCN(C(=O)C2CCCO2)CC1` (stereo unspecified) it is 29.8%; for `CC(C)CC1C(=O)N(Cc2cn(CC3CCCCC3)nn2)CCS(=O)(=O)N1Cc1ccc(-c2ccc(Cl)cc2)cc1` (stereo unspecified) it is -20.8%.
In the case of `COc1ccc(NC(=O)c2ccc(C#CC(C)(C)O)cc2)cc1` it was -1.8%.
In the case of `CCOC(=O)[C@]12CCC=C1N(Cc1ccco1)C(=O)[C@H](CC(=O)N1CCSCC1)C2`, the max response, negative = inhibition was 2.85%.
As to `COC(=O)CCNC(=O)c1ccc2[nH]c(C)c(C)c2c1`, the max response, negative = inhibition is -22.3%.
The figure for `CCCc1ccc(S(=O)(=O)N2CCN(C(=O)c3cc(C)on3)CC2)cc1` is 15.8%.
As to `CN=C1C=C/C(=N/N=c2\ccn(O)cc2C)C=C1C`, the max response, negative = inhibition is -67.8% (active).
On to `CCOC(=O)N1CCN(C(=O)C[C@@H]2C[C@@]3(C(=O)OC)CC(C)(C)CC=C3N(Cc3ccco3)C2=O)CC1`, for which the max response, negative = inhibition is -6.32%.
In the case of `COc1ccccc1C(=O)Nc1ccc(NC(=O)c2ccco2)c(C)c1` it was 2.58%.
Take `Cc1cc(=O)[nH]c(SCC(N)=O)c1C#N`: the max response, negative = inhibition was -50.3% (active).
The figure for `CCC(=O)c1ccc(N2CCN(C(=O)c3cc([N+](=O)[O-])ccc3F)CC2)c(F)c1` is 15%; for `COc1ccc(-c2coc3c(C(=O)NC(C)C)cccc23)c(C)c1` it is 71.6%.
The figure for `COC(=O)CCCCC1=CCC2C(=O)C=C(O)C2C1` (stereo unspecified) is 0%.
With `O=C(CCN1CCCCC1)N=Nc1c(O)[nH]c2ccccc12`, the max response, negative = inhibition was -96.3% (active).
On to `CN(C)c1cccc(NC(=O)c2ccc(-c3ccc(F)c(F)c3)c3ccoc23)c1`, for which the max response, negative = inhibition is -0.987%.
The figure for `COc1ccc([C@H]2CC(=O)C=C(/C=C/c3ccc(Cl)cc3)C2)cc1` is -56.6% (active); for `Cc1cc(Br)cn2c(Cc3cccc(F)c3)c(-c3cccc(Br)c3)nc12` it is 0.913%.
Take `COc1ccc(-n2cc(CNC3CCOCC3)c(-c3cccc(F)c3)n2)cc1`: the max response, negative = inhibition was -0.354%.
In the case of `COc1cccc(-c2cc(NC(C)=O)c3ncc(-c4cccc(C(C)=O)c4)n3c2)c1`, the max response, negative = inhibition was 4.06%.
Regarding `CN1OC[C@@H]2CN(C(=O)c3cccc4ccccc34)[C@H](c3ccc(N4CCCCC4)cc3)C[C@@H]21`, the max response, negative = inhibition was 0.382%.
Turning to `Cc1cc(C)c(S(=O)(=O)NN=C2c3ccccc3[C@H]3Cc4csc[n+]4[C@@H]23)c(C)c1`, the max response, negative = inhibition is 8.56%.
The figure for `COc1ccccc1NC(=O)[C@H](COCc1ccccc1)NC(=O)OC(C)(C)C` is 13.5%; for `CCOc1ccccc1NC(=O)CCN1CCN(S(=O)(=O)c2ccc(OC)cc2)CC1` it is 38.4%; for `COc1ccc(Br)c(Cn2c(C)c(C(=O)NCc3cccs3)sc2=O)c1` it is -59.3% (active).
In the case of `Clc1ccccc1-c1cc(COc2ccc3ccccc3c2)no1` it was -0.665%.
For `O=C(C[C@H]1CC[C@@H](NC(=O)c2ccncc2)[C@@H](CO)O1)NCC1CC1`, the max response, negative = inhibition is 12.2%.
In the case of `COc1ccc(CN2C(=O)C(CC(=O)NCCN3CCOCC3)CC(C(=O)N(C(C)C)C(C)C)=C2C)cc1` (stereo unspecified) it was 10.3%; in that of `C=CCC[C@@H](CCCCC)OC(=O)/C=C/[C@@H](O)[C@H](O)C[C@H](O)CC=C`, 5.67%; in that of `O=C1CC2(CCCC2)Oc2ccc(Cl)cc21`, 0%.
Turning to `Cc1cccc(OCC(=O)Nc2ccc(NC(=O)c3ccco3)c(C)c2)c1`, the max response, negative = inhibition is -6.83%.
`c1ccc2c(c1)nnn2-c1ccncc1`: the max response, negative = inhibition is -16.5%.
The figure for `COc1cccc(NC(=O)C2(C)CCN2Cc2ccccc2Cl)c1` (stereo unspecified) is 9.45%; for `Cc1ccc(CNS(=O)(=O)CCNC(=O)c2ccccc2)cc1` it is 18.2%; for `CC(=O)N(C1=C(Cl)C(=O)c2ccccc2C1=O)c1ccc(C(=O)O)cc1` it is -17.6%.
As for `COc1cc(CCN=Cc2ccccc2O)c([N+](=O)[O-])cc1OC`, the max response, negative = inhibition was 2.41%.
The figure for `CC1(C(=O)NS(=O)(=O)c2ccccc2)CCN1C(=O)Cc1ccc(-c2ccccc2)cc1` (stereo unspecified) is -7.77%; for `COc1cccc(-c2cc3nc(NCCOc4ccccc4Cl)n(C)c(=O)c3s2)c1` it is 18.3%.
Turning to `COc1ccc(OCC(=O)Nc2ccc(N3CCC(C)CC3)cc2)cc1`, the max response, negative = inhibition is -0.541%.
`CCC(C)(C)n1nnnc1C(c1cccs1)N1CCN(c2nc3ccccc3s2)CC1` (stereo unspecified): the max response, negative = inhibition is -16.1%.
With `Cc1cn([C@H]2C[C@H](O)[C@@H](CNC(=O)[C@H](N)Cc3cccnc3)O2)c(=O)[nH]c1=O`, the max response, negative = inhibition is 22.6%.
In the case of `O=S(=O)(c1ccccc1)c1nc(-c2ccccc2)oc1NCCCN1CCOCC1` it was -64.3% (active); in that of `COC(=O)N(C)C[C@@H]1OCc2cnnn2CCCC(=O)N([C@@H](C)CO)C[C@@H]1C`, -14.7%; in that of `CC(C)c1cccc(-c2csc(C(O)c3ccccc3)n2)c1` (stereo unspecified), -27.4%.
The figure for `Cc1cccc(C)c1NC(=O)C(c1cccc(F)c1)N1CCN(C)CC1` (stereo unspecified) is -13.2%; for `Nc1[nH]c(C(=O)c2ccccc2)c(-c2ccc(Br)cc2)c1C(=O)NC1CC1` it is 6.89%.
In the case of `COc1ccccc1CN(C)c1nnnn1-c1ccccc1` it was 6.89%.
Turning to `CCc1nc2ccc(C(=O)N3CCN(S(=O)(=O)CC)CC3)cn2c1N(C=O)CCC(C)C`, the max response, negative = inhibition was -18.9%.
In the case of `COC(=O)C(C)n1cnc2c(nnn2-c2ccc(F)cc2)c1=O` (stereo unspecified), the max response, negative = inhibition is 0%.
With `CC(=O)Nc1ccc(Nc2c([N+](=O)[O-])cc(S(C)(=O)=O)cc2[N+](=O)[O-])cc1`, the max response, negative = inhibition is -15.9%.
In the case of `OC[C@@H]1CN(Cc2cccs2)C[C@H](n2cnc3c(NC4CCCC4)ncnc32)O1`, the max response, negative = inhibition is 18.9%.
On to `Cc1ccc(CN2CCN(/N=C/c3ccco3)CC2)c(C)c1`, for which the max response, negative = inhibition was -78.6% (active).
On to `CCC(=O)Nc1sc(C(=O)Nc2ccccc2)c(C)c1C(=O)OC`, for which the max response, negative = inhibition was 31.4%.
With `COc1ccc(OCCCC(=O)Oc2ccc(OC)cc2)cc1`, the max response, negative = inhibition was 12.3%.
For the molecule `COc1ccc(C(=O)NC2=NCCS2)c(OC)c1`, the max response, negative = inhibition is 5.28%.
In the case of `COc1ccc(C2CC(=O)NC(=O)C2)cc1` it was -22.1%; in that of `Cc1c(C(=O)NCC(c2ccco2)N2CCCC2)oc2ccc(Cl)cc12` (stereo unspecified), -65.1% (active); in that of `O=C(c1ccc(Cl)cc1)c1ccc(OCC(O)CN2CCCCC2)cc1` (stereo unspecified), -2.74%.
The figure for `O=C(NCC1CCC(C(=O)O)CC1)OCc1ccccc1` (stereo unspecified) is 22%; for `Nc1nc2c(ncn2[C@@H]2O[C@H](CNS(=O)(=O)N3CCc4ccccc4C3)[C@@H](O)[C@H]2O)c(=O)[nH]1` it is 4.77%.
The figure for `COc1ccc(Nc2ccc3ccccc3c2)cc1` is -3.21%; for `O=C(c1ccc(Br)o1)N1CCN(CCOc2ccccc2)CC1` it is 27.8%; for `CN1OC[C@@H]2CN(C(=O)c3ccc(-c4ccccc4)cc3)[C@H](c3ccc(-c4cccc(F)c4)cc3)C[C@@H]21` it is -51.6% (active).
On to `O=C1Nc2ccc([N+](=O)[O-])cc2C1=Nc1cccc(CO)c1`, for which the max response, negative = inhibition was -77.4% (active).
As for `CCN(CC)CCN(C(=O)c1ccc2c(c1)CCCC2)c1nc2c(OC)cccc2s1`, the max response, negative = inhibition was -103% (active).
Turning to `Cc1ccc(C(=O)Nc2c(-c3ccccc3)[nH][nH]c2=O)cc1`, the max response, negative = inhibition is -20.8%.
On to `CCc1nc2ccc(C(=O)NCCNC(C)=O)cn2c1N(CC)Cc1cccc(Br)c1`, for which the max response, negative = inhibition was 48.8%.
As for `CC(=O)c1ccc(-c2cnc3c(NC=O)cc(-c4cccc(NS(C)(=O)=O)c4)cn23)cc1`, the max response, negative = inhibition is 127%.
As to `CN(CC(=O)O)C(=O)c1ccccc1`, the max response, negative = inhibition was -19.9%.
The figure for `Cc1cc(=O)oc2c(C)c(OC(C)C(=O)NC3CCN(Cc4ccccc4)CC3)ccc12` (stereo unspecified) is 4.52%; for `CC(C)C[C@H]1CN([C@@H](Cc2ccccc2)CN2CCC[C@@H]2CN2C(=O)C(=O)NC[C@@H]2Cc2ccc(O)cc2)C(=O)C(=O)N1CCc1ccccc1` it is 7.71%.
The figure for `COC(=O)c1nc(NC(=O)c2ccccc2)n[nH]1` is 24.5%; for `CC1(C)OC(=O)C2=C(C[C@@H](C3CC3)O[C@H]2c2ccc(Cl)cc2)O1` it is 49.4%; for `COc1cc2c(cc1OC)C(C(C)C)=NC(C)(C)C2` it is -19.9%.
The figure for `COc1cc(NC(=O)COc2ccccc2Cl)ccc1NC(=O)C(C)C` is -74% (active); for `COc1ccccc1C(=O)NC(CCSC)C(=O)N1CCN(C/C=C/c2ccccc2)CC1` (stereo unspecified) it is -14%.
